# Screening data (PubChem BioAssay)
# NPC1 prom act: qHTS Assay for NPC1 Promoter Activators. Huh7 NPC1 promoter luciferase reporter, 24 h. Potency, µM (highest dose often 9.22 µM), for inactives: at the top dose activation, most hits filed as activators. hit rate 2.4% among 320,000. AID 485313, 2010; further: % of control where 0% means no effect; nearly all actives have a fitted effect of over 60% in size
#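 Luciferase expression driven by the NPC1 promoter was measured in stably transfected Huh7 cells after a 24 h compound incubation, using a luciferase reagent and a luminescence read.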
# p53 reactivation: qHTS assay for re-activators of p53 using a Luc reporter | hit rate 0.063% among 320,000 | H1299 p53-A138V BP100-luciferase reporter, luminescence, 24 h | Potency, µM (top dose mostly 92.2 µM), for inactives: at the top dose activity change, positive = activation, usual class: activators; further: % of control where 0% means no effect; nearly all actives have a fitted effect of over 45% in size
#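 p53-null H1299 cells stably carrying temperature-sensitive p53-A138V and a BP100-luciferase reporter were pinned with compounds (4-point, 1:5 series) and held 24 hrs at 37 deg C. Luminescence was read 10 min after detection reagent.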
# SMN2 splice up: qHTS Assay for Enhancers of SMN2 Splice Variant Expression | Potency, µM (highest dose often 46.1 µM), without a hit: at the top dose activity change, positive = activation, most hits filed as activators | AID 1458, 2008 | HEK293 SMN2-luciferase splicing reporter, luminescence, 30-36 h | hit rate 2.8% among 210,000; further: % of control where 0% means no effect; nearly all actives have a fitted effect of over 55% in size
#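 HEK293 cells carry an SMN2 […]–luciferase reporter in which exon 7 inclusion puts luciferase in frame. Cells were plated 10-12 h before compound addition, then incubated 30-36 h at 37C. ONE-Glo luminescence was read; sodium butyrate at 4.5 mM final served as control.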
# ELG1 genotoxic: qHTS screen for small molecules that induce genotoxicity in human embryonic kidney (HEK293T) cells expressing luciferase-tagged ELG1; HEK293T ELG1-luciferase reporter, luminescence, 16 h; Potency, µM (highest dose often 46 µM), without a hit: at the highest dose activity change, positive = activation, usual class: activators; hit rate 1.3% among 330,000; AID 504466, 2011; further: % of control where 0% means no effect; nearly all actives have a fitted effect of over 60% in size
#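 Screening used a luciferase reporter fused to human ELG1 in HEK293T cells. Luminescence was read on a CCD plate imager after 16 hr exposure and 30 min ONE-Glo incubation.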
# FLuc counter: qHTS profiling assay for firefly luciferase inhibitor/activator using purifed enzyme and Km concentrations of substrates (counterscreen for miR-21 project); purified FLuc, Km substrates, luminescence inhibition; Potency, µM (highest dose often 57.5 µM), inactives show at the highest dose activity change, negative = inhibition, hits mostly inhibitors; hit rate 6.9% among 360,000; AID 588342, 2011;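 further: plate controls were vehicle for no effect and reference inhibitor for full effect; nearly all actives have a fitted effect of over 55% in size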
# Target sequence (P08659 whole entry, looked up): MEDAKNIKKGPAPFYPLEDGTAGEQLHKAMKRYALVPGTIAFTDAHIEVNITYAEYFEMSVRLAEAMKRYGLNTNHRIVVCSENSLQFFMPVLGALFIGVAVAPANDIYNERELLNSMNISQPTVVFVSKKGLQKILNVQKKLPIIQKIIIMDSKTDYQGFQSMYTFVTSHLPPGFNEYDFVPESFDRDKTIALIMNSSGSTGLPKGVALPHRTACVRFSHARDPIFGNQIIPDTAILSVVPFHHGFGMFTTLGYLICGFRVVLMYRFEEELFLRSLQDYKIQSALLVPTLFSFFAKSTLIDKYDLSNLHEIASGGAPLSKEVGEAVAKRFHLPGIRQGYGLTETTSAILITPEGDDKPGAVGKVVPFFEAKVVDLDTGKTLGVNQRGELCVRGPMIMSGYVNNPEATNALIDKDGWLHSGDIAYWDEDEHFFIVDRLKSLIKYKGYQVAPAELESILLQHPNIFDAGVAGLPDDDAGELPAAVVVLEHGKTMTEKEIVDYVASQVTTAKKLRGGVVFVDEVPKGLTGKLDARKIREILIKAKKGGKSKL
#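 Biochemical qHTS of compounds, final roughly 60 µM downward over six points, against 10 nM purified firefly luciferase using Km concentrations of substrates (10 uM D-luciferin, 10 uM ATP) in Tris acetate pH 7.5 buffer; luminescence output.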
# Rab9 promoter act: qHTS Assay for Rab9 Promoter Activators; Huh7 Rab9 promoter-luciferase reporter, luminescence, 24 h; Potency, µM (doses to about 9.22 µM), without a hit: at the top dose activation, negative = inhibition, hits mostly activators; hit rate 2.8% among 320,000; AID 485297, 2010; further: % of control where 0% means no effect; nearly all actives have a fitted effect of over 60% in size
#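 Stable Rab9-luc Huh7, 1500 cells/well, 2 h settle; cmpd in DMSO, 24 h, 37 °C/5% CO2; luciferase reagent 10 min RT; luminescence.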
# * hit, by the source's call; ? = inconclusive; . = no result given; [ ] = remark or other dose. A selection: hits, their analogues and other compounds. The true share with any hit is near 7.3%. The call rests on the fitted dose curve; in most records, active means well fitted curve in the direction sought with a large enough effect; inconclusive means small, poorly fitted or top-dose-only effect, or another doubt; inactive means no such curve, though single readings can be large; an effect the other way counts as inactive or inconclusive. Potency means the concentration at half of the fitted maximal effect.
SMILES,NPC1 prom act,p53 reactivation,SMN2 splice up,ELG1 genotoxic,FLuc counter,Rab9 promoter act
O=c1oc(Nc2cccc(F)c2)nc2ccccc12,2.2µM*,15%,?,18µM*,?,2.2µM*
Cc1cccc(S(=O)(=O)Nc2ccc(-c3cn4ccccc4n3)cc2)c1,27%,14%,?,10%,17µM*,?
CC(C)c1ccc(/C=C2\SC(=S)N(CCC(=O)NCCCn3ccnc3)C2=O)cc1,-7%,?,.,2%,2.4µM*,-39%
COc1cc(C(=O)N2CCNC(=O)C2CC(=O)Nc2ccc(C)c(C)c2)cc(OC)c1OC (configuration not stated),.,.,-4%,.,6%,.
O=C(Cn1cnc2c(nc3n2CCCCC3)c1=O)Nc1ccc(F)cc1,.,.,.,.,-2%,.
CC1CCN(c2ncnc3c2cnn3-c2ccc(F)cc2)CC1,.,.,.,.,3µM*,.
CC1=C(C(=O)Nc2ccc(C)cc2C)C(c2ccc([N+](=O)[O-])cc2)n2ncc(C(=O)Nc3ccc(F)cc3)c2N1 (configuration not stated),.,.,.,.,0%,.
CC(=O)Nc1ccc2nc3ccccc3nc2c1,2.8µM*,14%,.,21µM*,19µM*,4µM*
Cc1[nH]n(-c2ccccc2)c(=O)c1C=Nc1cnc2ccccc2c1,-4%,-3%,6%,0%,-19%,0%
CCc1ccc(C2c3c(-c4ccccc4O)n[nH]c3C(=O)N2Cc2cccnc2)cc1 (configuration not stated),.,.,3%,.,-6%,.
CCN(CC)c1ccc2nc3c4ccccc4c(=O)cc-3oc2c1,0.56µM*,.,.,0.82µM*,0.48µM*,1.1µM*
CC(C)(C)c1ccc(C(=O)Nc2ccc(NC(=O)c3ccc(Cl)c(Cl)c3)cc2)cc1,.,.,-8%,.,1%,.
N[C@@](CCc1ccccc1)(C(=O)O)c1ccccc1,.,.,-10%[9.22 µM],.,.,.
CCOc1ccc(CCNC(=O)Cn2ncc3c(=O)oc4ccc(C)cc4c32)cc1,.,.,-15%,.,0%,.
CN(C)/C=C/C(=O)/C=C/c1ccc(Cl)cc1Cl,2.2µM*,11%,20µM*,?,12µM*,1µM*
O=C(NCCc1ccccc1)c1cc(-c2ccc3c(c2)OCO3)on1,2%,8%,6%,4%,-7%,3%
COc1ccc(S(=O)(=O)NCc2ccc3c(c2)CCN3C(C)=O)cc1OC,.,.,.,.,-1%,.
Cc1ccc2c(=O)cc(C(=O)Nc3c(C)n(C)n(-c4ccccc4)c3=O)oc2c1C,.,.,13%,.,-1%,.
Cc1ccccc1OCc1nc2ccccc2n1C,3.2µM*,.,.,?,8.5µM*,4µM*
Cc1cnc(C(=O)OCC(=O)N2CCc3ccccc3C2)cn1,1%,3%,-9%,0%,0%,0%
CCC(=O)C1CCCN(C(=O)CCc2nnc(C3(c4ccc(Cl)cc4)CCC3)o2)C1 (configuration not stated),?,?,.,?,13µM*,?
COC(=O)COc1ccc2c(c1)O/C(=C\c1ccco1)C2=O,1%,4%,.,0%,3.4µM*,13%
CCOc1ccc(C(=O)/C=C/c2cn(CC(O)CN3CCc4ccccc43)c3ccccc23)cc1 (configuration not stated),.,.,-10%,.,-4%,.
N#CC1=C(N)Oc2n[nH]c(-c3ccccc3)c2C12C(=O)Nc1ccccc12 (configuration not stated),1%,-5%,5.6µM*,0%,-1%,-5%
Cc1ccc2cc(NC(=O)c3ccc(C(C)(C)C)cc3)ccc2n1,-2%,9%,.,-15%,9.5µM*,2%
CC1CCN(CC(=O)N2c3ccccc3Sc3cc4ccccc4cc32)CC1,.,.,-11%[9.22 µM],.,.,.
COc1ccc(-c2nc3n(c(=O)c2C#N)CCS3)cc1,5%,5%,-14%,-3%,-2%,4%
Nc1nonc1C(=O)N/N=C/c1ccc(-c2cccc(C(=O)O)c2)o1,0%,11%,19%,1%,17µM*,19%
COc1ccc2c(c1)c(=O)cc(-c1ccccc1)n2C,22%,?,?,?,24µM*,12%
